In all, about 350,000 compounds went through this assay and about 600 (0.17%) were called active.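 Rule for the calls: active = every replicate shows inhibition of at least 40%; inconclusive = mean inhibition at least 40% but some replicate below; inactive = the rest.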 This excerpt belongs to a sample that is enriched for actives.
assay: inhibitors of PGC1a acetylation signal, primary screen, cell-based, U2OS, AlphaScreen, inhibitor mode (AID 651687); settings: AlphaScreen anti-acetyl-lysine, at 15.6 µM, active compounds read high, with virally co-expressed GCN5 acetyltransferase;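 note: 0% = neutral control wells and 100% = positive control wells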

SMILES	inhibition
C[C@@H]1CN([C@H](C)CO)C(=O)c2cccc(NC(=O)c3nc4ccccc4s3)c2O[C@@H]1CN(C)Cc1ccc(Oc2ccccc2)cc1	16.2% (inactive)
COCC(=O)Nc1ccc2c(c1)[C@H]1C[C@H](CC(=O)NCc3cccnc3)O[C@H](CO)[C@H]1O2	5.71% (inactive)
Cc1ccc(C(=O)C[n+]2cc(-c3ccccc3)n3c2CCCCC3)cc1	20.9% (inactive)
C[C@H]1CN([C@@H](C)CO)C(=O)c2cc(-c3ccc(C#N)cc3)cnc2O[C@@H]1CN(C)Cc1ccncc1	-4.55% (inactive)
O=C(C[C@H]1C[C@@H]2c3cc(NC(=O)c4ccc5c(c4)OCO5)ccc3O[C@@H]2[C@@H](CO)O1)NCc1cccnc1	-3.47% (inactive)
N#CC1=C(N)Oc2cc(N)ccc2C1c1ccccc1 (stereo not given)	-1.66% (inactive)
N#Cc1ccc(-c2ccc([C@@H]3[C@H]4CNC[C@@H]3N4Cc3ccc4c(c3)OCO4)cc2)cc1	48.1% (active)
CCCNC(=O)C[C@H]1CC[C@H]2[C@@H](COC[C@H](O)CN2C(=O)CC)O1	3.49% (inactive)
Cc1nc2ccccc2n1CC(=O)N/N=C/c1cccs1	0.244% (inactive)
O=C(C[C@@H]1CC[C@H](NC(=O)CN2CCOCC2)[C@@H](CO)O1)NCCc1ccccc1	-5.55% (inactive)
COCC(=O)Nc1ccc2c(c1)OC[C@@H](C)N(C(=O)c1cnccn1)C[C@H](C)[C@@H](OC)CN(C)C2=O	-1.16% (inactive)
CO[C@H]1CN(C)C(=O)c2cc(NS(=O)(=O)c3ccccc3)ccc2OC[C@H](C)N(C(=O)NC(C)C)C[C@@H]1C	8.54% (inactive)
C[C@H](O)C#Cc1ccc([C@H]2[C@H](CO)N3CCCCN(C(=O)c4ccc(F)cc4)C[C@@H]23)cc1	-4.78% (inactive)
COc1ccccc1C(=O)Nc1ccc2c(c1)OC[C@@H](C)NC[C@H](C)[C@@H](OC)CN(C)C2=O	-5.63% (inactive)
N#C[C@H]1[C@H](c2ccc(-c3cccc(F)c3)cc2)[C@@H](CO)N1C(=O)NC1CCCC1	4.29% (inactive)
CC(C)NC(=O)Nc1ccc2c(c1)C(=O)N([C@@H](C)CO)C[C@@H](C)[C@@H](CN(C)S(=O)(=O)c1ccc(F)cc1)OCCCC[C@H](C)O2	-0.972% (inactive)
O=C(Nc1ccc(C(F)(F)F)cc1)N[C@@H]1CC[C@H](CCNC(=O)c2ccccc2F)O[C@H]1CO	10.8% (inactive)
CO[C@@H]1CN(C)C(=O)c2ccc(NC(=O)c3ccccc3F)cc2OC[C@@H](C)N(CC2CCOCC2)C[C@H]1C	-3.01% (inactive)
CCCNC(=O)C[C@H]1CC[C@@H]2[C@H](COC[C@H](O)CN2S(=O)(=O)c2ccccc2F)O1	-0.728% (inactive)
Cc1ccnc(NC(=O)c2ccc(Cl)c([N+](=O)[O-])c2)c1	3% (inactive)
CN1/C(=C\C(=O)c2oc3ccccc3c2N)C(C)(C)c2ccccc21	86.9% (active)

SMILES	inhibition
NC(=NC(=O)c1ccccc1)N1CCOCC1	84.1% (active)
CCCNC(=O)C[C@H]1CC[C@@H]2[C@H](COC[C@H](O)CN2CC2CCCCC2)O1	-2.1% (inactive)
CO[C@@H]1CN(C)C(=O)c2cc(NC(=O)Nc3cccc(Cl)c3)ccc2OC[C@@H](C)N(C)C[C@@H]1C	7.96% (inactive)
Cc1ccc(S(=O)(=O)N(C)C[C@H]2OCCCC[C@@H](C)Oc3ccc(NC(=O)Nc4ccc(F)cc4)cc3C(=O)N([C@@H](C)CO)C[C@H]2C)cc1	-6.65% (inactive)
C/C(=C\c1ccccc1)C1NC(=O)c2c(sc3c2CCCC3)N1 (stereo not given)	6.29% (inactive)
COc1ccc(S(=O)(=O)N(C)C[C@H]2OCCCC[C@@H](C)Oc3ccc(NS(=O)(=O)c4ccc(C)cc4)cc3C(=O)N([C@@H](C)CO)C[C@@H]2C)cc1	0.06% (inactive)
Cc1nc2ccccc2c(=O)n1NC(=O)c1ccc(Cl)c([N+](=O)[O-])c1	44.8% (active)
CCCC(=O)Nc1ccc2c(c1)C(=O)N(C)[C@@H]1CC[C@H](CC(=O)NCCN3CCCCC3)O[C@@H]1CO2	1.12% (inactive)
CCCN(C)C[C@@H]1OCCCC[C@@H](C)Oc2ccc(NC(=O)Nc3ccc(C(F)(F)F)cc3)cc2C(=O)N([C@H](C)CO)C[C@H]1C	-1.97% (inactive)
O=C(CC1CC1)N1CC[C@@H]2[C@@H](CO)Nc3ccc(-c4ccccc4)cc3[C@@H]21	-14.4% (inactive)
CO[C@@H]1CN(C)C(=O)c2ccc(NS(=O)(=O)c3cn(C)cn3)cc2OC[C@H](C)N(CCC(F)(F)F)C[C@@H]1C	-2.06% (inactive)
S=C1NC(c2ccccc2)=NCN1c1ccc(Br)cc1	80.9% (active)
Cc1nc(=O)c(-c2ccccc2)c(C)n1-c1ccc(Br)cc1	-2.67% (inactive)
COc1ccc(-c2cnc3c(c2)C(=O)N([C@@H](C)CO)C[C@H](C)[C@@H](CN(C)C(=O)C2CC2)O3)cc1	-1.45% (inactive)
C[C@@H]1CN([C@H](C)CO)C(=O)Cc2cc(NC(=O)Cn3cnnn3)ccc2O[C@H]1CN(C)CC1CCCCC1	-7.22% (inactive)
COc1ccc(N2CCC(N3CCN(C)C(CCO)C3)CC2)cc1 (stereo not given)	0.824% (inactive)
Cc1cc(C)nc(SC(C)C(=O)N/N=C/c2cccs2)n1 (stereo not given)	-4.85% (inactive)
O=C(c1cccnc1)N1C[C@H]2[C@@H](c3ccccc31)[C@H](CO)N2C(=O)C1CC1	8.96% (inactive)
COc1ccc(S(=O)(=O)Nc2ccc3c(c2)C(=O)N([C@H](C)CO)C[C@H](C)[C@@H](CN(C)Cc2ccccc2)OCCCC[C@@H](C)O3)cc1	-2.9% (inactive)
COc1ccc(NC(=O)Nc2ccc3c(c2)C(=O)N([C@@H](C)CO)C[C@H](C)[C@@H](CN(C)S(=O)(=O)c2ccc(Cl)cc2)O3)cc1	-2.11% (inactive)
COCCCn1c(CCC(=O)O)ccc1-c1ccc(F)cc1	-1.42% (inactive)

From PubChem BioAssay AID651687 (Broad Institute, 2012)
